The full list was thinned out, with hits kept by preference.
CHX counter – Cycloheximide Counterscreen for Small Molecule Inhibitors of Shiga Toxin | cell reporter, cycloheximide protein synthesis inhibition counterscreen | max response, % | hit rate 12% among 300,000 | AID 2314, 2010; in the data active = max response mostly above about 13%, no sharp cut-off; inactive = mostly below about 14%; also: read at 38.3 µM for the half of the compounds with a filed dose; 0% is about no effect
Tb PYK inh – qHTS of Trypanosoma Brucei Inhibitors | pyruvate kinase (Trypanosoma brucei), Q57TT1 | TbPYK enzyme, Kinase-Glo Plus ATP luminescence, 45 min | AID 624173, 2012 | hit rate 0.12% among 410,000 | Potency, µM (top dose mostly 76.8 µM), for the others: at the highest dose activity, negative = inhibition, hits mostly inhibitors; also: potency is read from the fitted curve at half-maximal effect; % is scaled to controls: 0 for no effect and ±100 for the full control effect; nearly all actives have a fitted effect of over 50% in size
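T. brucei PYK with substrate was exposed to pin-transferred compounds across a concentration series, then started with 130 uM ADP (final). After 45 min at room temperature, Kinase-Glo Plus luminescence was read, normalized and curve-fitted.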
Giardia FBPA inh – qHTS Assay for Inhibitors of Fructose-1,6-bisphosphate Aldolase from Giardia Lamblia. A8B2U2. purified Giardia FBPA. Potency, µM (titrated, usually from 59.6 µM), inactives show at the top dose activity, negative = inhibition, hits mostly inhibitors. hit rate 0.71% among 290,000. AID 2451, 2010; also: potency is read from the fitted curve at half-maximal effect; % is scaled to controls: 0 for no effect and ±100 for the full control effect; nearly all actives have a fitted effect of over 55% in size
Target sequence (A8B2U2 whole entry, looked up): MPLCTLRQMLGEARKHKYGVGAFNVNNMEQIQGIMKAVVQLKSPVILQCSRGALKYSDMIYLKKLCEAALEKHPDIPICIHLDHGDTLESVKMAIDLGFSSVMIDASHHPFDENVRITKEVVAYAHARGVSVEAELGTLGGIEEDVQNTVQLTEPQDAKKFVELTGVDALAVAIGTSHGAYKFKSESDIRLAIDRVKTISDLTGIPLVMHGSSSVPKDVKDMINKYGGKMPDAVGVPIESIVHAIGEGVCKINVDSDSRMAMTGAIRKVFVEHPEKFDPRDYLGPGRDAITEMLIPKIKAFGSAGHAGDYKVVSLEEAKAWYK
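40 nM FBPA preincubated 10 min at RT with compound (up to 57.5 uM final), then substrate plus GAPDH/TPI/NAD/arsenate coupling and diaphorase/resazurin added. Fluorescence read after 20 min at RT, 525/598 nm.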
Shiga toxin inh – A qHTS for Small Molecule Inhibitors of Shiga Toxin. Vero cells, Shiga toxin protein synthesis inhibition reporter. inhibition, % at 38.7 µM. hit rate 9.2% among 290,000. AID 2315, 2010; in the data active = inhibition mostly above about 28%, no sharp cut-off; inactive = mostly below about 43%; also: 0% is about no effect
RE007 growth inh – qHTS Assay for Inhibitors of the HIV-1 protein Vpr; S. pombe RE007 Vpr strain, BacTiter-Glo ATP luminescence, 24 h; Potency, µM (top dose mostly 92.2 µM), for inactives: at the highest dose activity change, negative = less growth, hits mostly inhibitors; hit rate 0.21% among 360,000; AID 651644, 2012; active = well fitted falling curve with a large enough effect; inconclusive = small, poorly fitted or top-dose-only effect; inactive = no such curve, though single readings can be large or run the other way; also: potency is read from the fitted curve at half-maximal effect; % is scaled to controls: 0 for no effect and ±100 for the full control effect; nearly all actives have a fitted effect of over 50% in size
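Fission yeast RE007 carrying one integrated HIV-1 vpr copy, seeded at OD 0.01 in PMG+AL medium with 23 nL pinned compound. Grown 24 h at 30 degrees; viability read by BacTiter-Glo luminescence after 5 min.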
LmPK inh – qHTS Assay for Inhibitors of Leishmania Mexicana Pyruvate Kinase (LmPK). purified LmPK, Kinase-Glo ATP luminescence, 1 h. hit rate 0.37% among 290,000. Q27686. Potency, µM (titrated, usually from 57.5 µM), inactives show top-dose activity change, negative = inhibition, actives largely listed as inhibitors. AID 1721, 2009; also: potency is read from the fitted curve at half-maximal effect; % is scaled to controls: 0 for no effect and ±100 for the full control effect
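Purified LmPK (0.1 nM) with 0.5 mM PEP and 0.1 mM ADP in imidazole buffer pH 7.2 with MgCl2/KCl, 1 h at room temperature. ATP formed was read by luciferase luminescence and normalized to no-enzyme and uninhibited controls.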
Numbers without * were called inactive; ? = inconclusive; . = no result shown; + = active, no number; ! = repeats disagree; [ ] = remark or other dose. Unless noted, calls follow the shape of the dose curve; as a rule, active = well fitted curve in the direction sought with a large enough effect; inconclusive = small, poorly fitted or top-dose-only effect, or another doubt; inactive = no such curve, though single readings can be large; an effect the other way counts as inactive or inconclusive.

SMILES	CHX counter	Tb PYK inh	Giardia FBPA inh	Shiga toxin inh	RE007 growth inh	LmPK inh
O=C(O)/C=C/c1cnc2ccccc2n1	-3	-1%	0%	-5	-4%	0%
CC(C)Cc1ccc(-c2cc3nc(NCCc4ccc(S(N)(=O)=O)cc4)ccn3n2)cc1	.	2%	.	.	0%[18.4 µM]	.
Cc1ccsc1/C=N\NC(=O)CC(=O)NCc1ccccc1	-2	-6%	20µM*	-16	1%	0%
O=C(COc1cccnc1[N+](=O)[O-])c1c[nH]c2ccccc12	20*	-2%	-7%	26	4%	0%
COc1ccc(/C=N\n2nnc3ccccc32)cc1	28*	-22%	0%	-41	-11%	-19%
Cc1nc(Cl)c2c(n1)NC1=C(O2)C(=O)CCC1	21*	-6%	-4%	19	-15%	-1%
COCCN=c1scc(-c2ccccc2)n1/N=C/c1c[nH]c2ccccc12	17*	2%	-8%	29	-15%	8%
O=C(Nc1cccc(F)c1)Nc1ccc2c(c1)OCO2	59*	-3%	-3%	85*	-5%	-9%
O=C(O)C1Nc2c(O)cc(Cl)c([N+](=O)[O-])c2C2C=CCC12 (stereo unspecified)	-5	-26%	?	-9	5%	?
COc1ccc(C(=O)c2coc3ccc(O)cc23)cc1	46*	-2%	-5%	43*	14%	-4%
Cc1cccc(NC(=O)c2c(NC(=O)c3ccccc3)sc3c2CCC3)c1	.	7%	.	.	.	.
COc1cccc(/C=C/C(=O)OCC(=O)c2c[nH]c3ccccc23)c1OC	11*	-13%	1%	32	-1%	1%
COc1ccc(OC)c(C2=NS(=O)(=O)N(C)C(C(=O)Nc3ccc(F)cc3F)=C2)c1	12	-9%	-3%	14	-15%	1%
O=C(O)c1cccc(N2C(=O)CSC2=S)c1	19*	1%	-13%	37	20%	1%
C=CCSc1nnc(-c2cccnc2)o1	15*	1%	-1%	22*	5%	-4%
CC1CC(C)CN(CCCNC(=O)c2ccc3nc(N4CCCCC4)sc3c2)C1 (stereo unspecified)	17*	-4%	-9%	15*	-10%	-5%
Cc1csc(N2CCc3ccccc32)n1	23*	-1%	4%	27	1%	-2%
Cc1ccccc1NC(=O)Nc1ccc2c(c1)OCO2	44*	4%	1%	77*	-16%	-21%
O=C(Nc1ccc(Cl)cc1)N1CCC(c2nc(-c3cccs3)no2)CC1	24*	0%	4%	49*	3%	-11%
CCOc1nc(-c2ccccc2)ccc1-c1noc(-c2cccs2)n1	-3	0%	0%	-7	0%	3%
COc1ccc(OC)c(NC(=O)c2nc3ccccc3s2)c1	31*	-1%	0%	44	-5%	1%
Cc1ccc2oc(C(=O)N3CCC(N4CCSCC4)CC3)c(C)c2c1	3	2%	.	1	-14%	2%
O=C(COC(=O)c1cnccn1)c1ccc2ccccc2c1	6	0%	-1%	12	-27%	1%
O=C(CNC(=S)NC(=O)C1CCCCC1)c1ccccc1	75*	-3%	3%	114*	11%	-7%
Cc1ccsc1/C=N/NC(=O)c1cccs1	33*	4%	-5%	77*	-16%	-14%
SMILES	CHX counter	Tb PYK inh	Giardia FBPA inh	Shiga toxin inh	RE007 growth inh	LmPK inh
COc1ccc(C2=NN(CN3C(=O)C(=O)c4ccccc43)C(c3ccc(Br)cc3)C2)cc1 (stereo unspecified)	32*	2%	1%	46	-2%	2%
S=C(Nc1ccccc1)Nc1nc2ccccc2n1CCOc1ccc(Br)cc1	34*	-5%	-15%	44*	4%	-1%
O=C(O/N=C(\c1ccccc1)c1ccccn1)c1cccc2ccccc12	14*	-11%	-4%	12	-8%	2%
CCOC(=O)C1CCN(C(=O)C2CCC(=O)N(Cc3cccc(C(F)(F)F)c3)C2)CC1 (stereo unspecified)	14*	-2%	.	32	10%	3%
CCCN=C(N)NCCC[C@H](N)C(=O)O	.	.	0%	.	.	.
Nc1nonc1-n1nnc(C(=O)N/N=C/c2ccccc2Cl)c1COc1ccc(F)cc1	-4	1%	?	-8	13%	-1%
CCCCn1c(N)c(N(CCOC)C(=O)c2cccc(-n3cnnn3)c2)c(=O)[nH]c1=O	.	4%	.	.	1%	.
Cc1ccnc(NC(=O)/C=C/c2ccccc2[N+](=O)[O-])c1	34*	.	-9%	73*	.	-27%
COc1ccc(Cn2ncc3c4sc(C)cc4n(C)c3c2=O)cc1F	4	.	.	14	.	.
Nc1ccc(-c2nnc(-c3ccc(N)cc3)o2)cc1	48*	-5%	3%	73*	3%	-1%
CCNC(=S)/C(=C(/[O-])c1ccc([N+](=O)[O-])cc1)[n+]1ccccc1	2	-12%	-10%	-14	9%	5%
O=C(O)Cn1c(-c2ccccc2)cc2ccccc21	0	-1%	1%	-8	4%	-4%
O=C(CCl)NCc1cc(-c2ccc(Cl)cc2)no1	16*	4%	4%	29	8%	1%
Cc1nc(N2CCOCC2)c2cc(-c3ccccc3)sc2n1	14*	8%	0%	9	-10%	0%
O=C(CSCc1ccc(F)cc1)NCc1ccco1	21*	3%	-4%	42	1%	-3%
Cn1c(Cl)c(/C=N/OC(=O)c2ccccc2Cl)c2ccccc21	14*	8%	-3%	24	-5%	1%
CN(C)c1ccc(-c2ccnc3c2CC(C)(C(=O)NCc2ccc(F)c(F)c2)O3)cc1 (stereo unspecified)	.	-3%	.	.	7%	.
Cc1nc(NC(=O)COC(=O)c2cccs2)c(Cl)cc1Cl	.	4%	.	.	2%	.
NS(=O)(=O)c1ccc(CCNS(=O)(=O)c2ccc(Cl)nc2)cc1	-1	0%	2%	-5	4%	-9%
O=C(Nc1cccc(Br)c1)c1cc2ccccc2o1	92*	-2%	-28%	106*	?	?
